Among the data in article PMC7819943, “Rice protein-binding microarrays: a tool to detect cis-acting elements near promoter regions in rice” are binding signal values, retold here.

Over roughly 68,000 sequences, “fluorescence intensity (a.u.)” has its median near 9,100; the highest 2% begin near 16,000. The list comes from a sample in which the highest values are over-represented; it also holds similar and randomly drawn sequences.

Sequence of OsWRKY34 (Q0JBA9 entry or part of it): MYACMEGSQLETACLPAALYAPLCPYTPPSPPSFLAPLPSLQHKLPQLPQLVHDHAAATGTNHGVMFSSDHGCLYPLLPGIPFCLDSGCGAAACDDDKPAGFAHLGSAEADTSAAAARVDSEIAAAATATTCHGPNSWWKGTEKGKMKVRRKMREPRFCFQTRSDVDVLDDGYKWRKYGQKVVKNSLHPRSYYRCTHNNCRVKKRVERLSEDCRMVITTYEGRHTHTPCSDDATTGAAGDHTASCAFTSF

The test has as its target OsWRKY34 (Oryza sativa, UniProt Q0JBA9 1-250). Kind of test: protein-binding microarray (RPBM); PBS, 2% BSA, 51.3 ng/ul salmon testes DNA, 50 uM zinc acetate, 200 nM TF, 25 C, 1 h; high values mean tight binding. As to conditions: protein: recombinant; tags: N-terminal polyhistidine and DsRed monomer fusion (pET32a); label: CyDye5-dUTP incorporated in the synthesized complementary strand; 3' TTTTT single-stranded linker to array surface; dsDNA, one strand shown. A digest of the protocol:
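Binding signal is defined as the fluorescence intensity of each feature in arbitrary units, read on an Axon 4000B scanner. Transcription factors with N-terminal polyhistidine and DsRed fusions came from E. coli BL21-CodonPlus and were purified on Ni–NTA. They were incubated at 200 nM for 1 h at 25 °C on a custom Agilent array that had been made double-stranded with Cy5-dUTP, with 50 µM zinc acetate present, and the array was washed.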
As for “CTCCGTCCCATAATATAAGGGATTTTGACTTTTTACTTGCCGGAGTCACCTAGTGCAG”, the binding signal is 11200 fluorescence intensity (a.u.). Under “CCATCACCACCTCCCGATCCGCGCGCTTTCTCTCCCGCGCCGGAGTCACCTAGTGCAG” stands 9090 fluorescence intensity (a.u.); under “GTGCCTGTTTGCTTCAGTGATGCTGGTGGTGGTTGCCTAACGGAGTCACCTAGTGCAG”, 9460 fluorescence intensity (a.u.); under “GTTAGGCATGCTGCTTGTTTATTTTTTTTCAAGTTGAGAACGGAGTCACCTAGTGCAG”, 8140 fluorescence intensity (a.u.). Under “GTTGGGGTGGAGGGCTGCTCCAGGTGAGAGGGCTGGGCATCGGAGTCACCTAGTGCAG” stands 9900 fluorescence intensity (a.u.). Under “ATTCCGCGCGCCGCCGCCGTCGCCGCCGCCGACGTCGCCGCGGAGTCACCTAGTGCAG” stands 8920 fluorescence intensity (a.u.); under “ATAGCCAACTATTACTTTTAAATTATTTATAGTCAAATTTCGGAGTCACCTAGTGCAG”, 9190 fluorescence intensity (a.u.); under “CCCCTCGCCGCCCTCTCTCTCACAGTCTCACGCATCCCATCGGAGTCACCTAGTGCAG”, 8440 fluorescence intensity (a.u.). With “TGCCACCACCTTACCCTTTGCCAACATGCATCCGCTCCAACGGAGTCACCTAGTGCAG”, the binding signal was 19100 fluorescence intensity (a.u.). The same measure for “CTGTTGTGTTGTGTTGTAATATGATTATGTGGGTGCTTATCGGAGTCACCTAGTGCAG”: 8390 fluorescence intensity (a.u.); for “ATGTATGACGCCGTTGACTTTTCGACCAACGTTTATTCGTCGGAGTCACCTAGTGCAG”: 30200 fluorescence intensity (a.u.); for “AAGTAAGATGCCACACACCATAGTCTGCTTCACTGTCAACCGGAGTCACCTAGTGCAG”: 9080 fluorescence intensity (a.u.).

For “TACTGGGGAATCGGTGGTGGTGGCGGCGGCGGTGGCGGCGCGGAGTCACCTAGTGCAG”, the binding signal is 9690 fluorescence intensity (a.u.).

For “TTTAATGTATGACACCGTTGACTTTTTAACCAACGTTTGACGGAGTCACCTAGTGCAG”, the binding signal was 36300 fluorescence intensity (a.u.). Under “GGGGAGGCGGGGTGGCGGGAGGGAAGGCGGCGGCGGCGCCCGGAGTCACCTAGTGCAG” stands 12700 fluorescence intensity (a.u.); under “AACTTCAGTCCTTTTCCATCACATCAACCTGTCATATACACGGAGTCACCTAGTGCAG”, 8220 fluorescence intensity (a.u.). The same measure for “AGTTTTTGCTTGTAACGTTTCACCACTCGTCTTATTCAAACGGAGTCACCTAGTGCAG”: 8340 fluorescence intensity (a.u.); for “GCTTGCTTGGTTGGTTGGTGGAGCTTGGGAGTTGAGGTCACGGAGTCACCTAGTGCAG”: 11500 fluorescence intensity (a.u.); for “CGTTTGGCCAAGTATATGACGCCCTAACTTATAAGTTGACCGGAGTCACCTAGTGCAG”: 8420 fluorescence intensity (a.u.). With “TTGGTGGTTGGTGGGGAGCGTGGAGATGGCGGGGCTGTCCCGGAGTCACCTAGTGCAG”, the binding signal is 22200 fluorescence intensity (a.u.). Under “CTGGTCAGAGTCCCCAACCAAAAGCATTTCTCCTGCCTTCCGGAGTCACCTAGTGCAG” stands 8660 fluorescence intensity (a.u.); under “GGGGTGACATTTCAATTGTTTTTCTCTTATATTTGTAATCCGGAGTCACCTAGTGCAG”, 20100 fluorescence intensity (a.u.); under “TGCGGATGGGATGGAGAGCGCAGGAGGGGTGGGTTGTTGTCGGAGTCACCTAGTGCAG”, 10800 fluorescence intensity (a.u.).

As for “TGCTGCTACTACATGTGGTGTGGGTGGTATGGTAGGGCCCCGGAGTCACCTAGTGCAG”, the binding signal was 9060 fluorescence intensity (a.u.). In the case of “ACTCTTATTGTTCAAATGAAAATGCTAGGGGTATAACTGCCGGAGTCACCTAGTGCAG”, the binding signal was 8340 fluorescence intensity (a.u.). Take “ATAGATGACGCCGTTGATTTTTTCTCATATGTTTGACCATCGGAGTCACCTAGTGCAG”: the binding signal is 11600 fluorescence intensity (a.u.). Under “GTATTATTGTCCCTTACATTGCTAACTCAATGTTGTATTACGGAGTCACCTAGTGCAG” stands 8130 fluorescence intensity (a.u.); under “GCTACTATCAAGTCATAAGCTTACTACCAAGTTATAGCACCGGAGTCACCTAGTGCAG”, 8320 fluorescence intensity (a.u.).

Turning to “TTCTTGCCGGAGGAGGGGCAGGGGAGGGAGCCGGGCGGGACGGAGTCACCTAGTGCAG”, the binding signal is 23500 fluorescence intensity (a.u.). The same measure for “GTATAGGGGAGAGGGTGGGCGGGTGATCACTGGGTGGGTGCGGAGTCACCTAGTGCAG”: 12200 fluorescence intensity (a.u.); for “TATTAAATCATTTAATTTTAGCTATTGTTTTTTATTTATTCGGAGTCACCTAGTGCAG”: 9250 fluorescence intensity (a.u.).

For the sequence “TATCCGTTCGCGTCCCCGCCCTCGCTTCGCCGCGGCAATGCGGAGTCACCTAGTGCAG”, the binding signal is 9720 fluorescence intensity (a.u.). Under “GCACCAAGGCCAATACTTGTCCGGATCACCAAGGACACCTCGGAGTCACCTAGTGCAG” stands 8020 fluorescence intensity (a.u.). The same measure for “GCCGTCCGCCGTGAGCCGGTGCTGTCCACGACGTCGTCTTCGGAGTCACCTAGTGCAG”: 9640 fluorescence intensity (a.u.); for “CTTCTTCTATATCTGTAATCTTTCCTTATCTCCTCCCATGCGGAGTCACCTAGTGCAG”: 8520 fluorescence intensity (a.u.); for “ACCAAACCCACGGCCTGGCCCACTGTCAGTACTAAGATAGCGGAGTCACCTAGTGCAG”: 9120 fluorescence intensity (a.u.). The same measure for “TAGAAGAGCGCGTTGACACCGTTGACTTTGGATTTTCCGTCGGAGTCACCTAGTGCAG”: 18700 fluorescence intensity (a.u.); for “GATGTTGTTTCCTTTCTTTGGTGGTTTGGTTTGGTTGGGTCGGAGTCACCTAGTGCAG”: 29300 fluorescence intensity (a.u.).

“TGATGCCGTTGACTTTTTCTCATATGTTTGACCATTCGTCCGGAGTCACCTAGTGCAG”: the binding signal is 44800 fluorescence intensity (a.u.).

For “ATATACATAAGCTTCTCGTGCACACACAAACTAACATAAACGGAGTCACCTAGTGCAG”, the binding signal is 8610 fluorescence intensity (a.u.). Under “TTTAACACATGTTTGACCGTTCGTCTTATTCAAAAACTTTCGGAGTCACCTAGTGCAG” stands 10900 fluorescence intensity (a.u.); under “ATCTCTTAACCTTTTTCTTATTACCAAACATGCTAACGGTCGGAGTCACCTAGTGCAG”, 8030 fluorescence intensity (a.u.). Regarding “CATCTGTTTCTGAATATTTGACGCCGTTGACTTTTTAAAACGGAGTCACCTAGTGCAG”, the binding signal is 19600 fluorescence intensity (a.u.). Under “TTGGCGGTGGAGGCGGTGGTGGCTTTGGAGGAGACGGTGGCGGAGTCACCTAGTGCAG” stands 8650 fluorescence intensity (a.u.); under “AAATACTCCCTCCGTATTTTAATGTATGACACCGTTGACTCGGAGTCACCTAGTGCAG”, 10300 fluorescence intensity (a.u.). The same measure for “AAGTTACTTTTATTTTTTTCTAGTCAAACTACTTAGACTTCGGAGTCACCTAGTGCAG”: 8740 fluorescence intensity (a.u.). “ACGCCGTTAACTTTTTATCCAATGTTTGACCATTCGTCTTCGGAGTCACCTAGTGCAG”: the binding signal is 13000 fluorescence intensity (a.u.). As for “ATTTTATCCAACGTTTGACCATTCGTCTTATATAAAATATCGGAGTCACCTAGTGCAG”, the binding signal is 9960 fluorescence intensity (a.u.). In the case of “GCCTCGATCGCGGCGGTGGCGGTGGGGAGGGGAGCGCACCCGGAGTCACCTAGTGCAG”, the binding signal was 19000 fluorescence intensity (a.u.). Under “ACCGTTGATTTTTTTAAACATGTTTGACCGTTCGTCTTATCGGAGTCACCTAGTGCAG” stands 17100 fluorescence intensity (a.u.); under “TCTGTATATAAGGCCTGATTTAGTTCCCAAATTTTTTTTCCGGAGTCACCTAGTGCAG”, 8100 fluorescence intensity (a.u.); under “ATTGAAACATGATCCGAGTCATAGCCTGACTGGAATTCTTCGGAGTCACCTAGTGCAG”, 9120 fluorescence intensity (a.u.). Under “TTGTGGATTTTTTTTTTTTGAGAGGGATGGGTGTTTGATTCGGAGTCACCTAGTGCAG” stands 10900 fluorescence intensity (a.u.). For “GTTCATATAGTACGTACTTTTATTCGTTAGTATATATGACCGGAGTCACCTAGTGCAG”, the binding signal was 9410 fluorescence intensity (a.u.). The same measure for “CTCATCCGAGTGGGTGGGCGGGGAGAGATCTAGGGCTTGCCGGAGTCACCTAGTGCAG”: 11700 fluorescence intensity (a.u.).
